Experimental data from PubChem BioAssay (NCATS).
Inconclusive results are not listed. Active and inactive are the calls of the source. Calls follow the shape of the dose curve; as a rule, active = well fitted curve in the direction sought with a large enough effect; inconclusive = small, poorly fitted or top-dose-only effect, or another doubt; inactive = no such curve, though single readings can be large; an effect the other way counts as inactive or inconclusive.

Each compound was assayed against Rap guanine nucleotide exchange factor 4 (Homo sapiens) (UniProt Q8WZA2) (assay: Confirmatory qHTS for agonist of cAMP-regulated guanine nucleotide exchange factor 4 (EPAC2) (AID 1645884;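 also: nucleotide exchange releases bodipy-GDP from Rap1 and this lowers its fluorescence; nearly all actives have a fitted effect of over 65% in size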)). Conditions: EPAC2 GEF activity, Rap1B-BODIPY-GDP fluorescence; series mostly up to 154 µM; activation: at the top concentration.
% is scaled to controls: 0 for no effect and ±100 for the full control effect; potency is read from the fitted curve at half-maximal effect.

Sequence of Rap guanine nucleotide exchange factor 4 (Homo sapiens) (Q8WZA2 whole entry, looked up): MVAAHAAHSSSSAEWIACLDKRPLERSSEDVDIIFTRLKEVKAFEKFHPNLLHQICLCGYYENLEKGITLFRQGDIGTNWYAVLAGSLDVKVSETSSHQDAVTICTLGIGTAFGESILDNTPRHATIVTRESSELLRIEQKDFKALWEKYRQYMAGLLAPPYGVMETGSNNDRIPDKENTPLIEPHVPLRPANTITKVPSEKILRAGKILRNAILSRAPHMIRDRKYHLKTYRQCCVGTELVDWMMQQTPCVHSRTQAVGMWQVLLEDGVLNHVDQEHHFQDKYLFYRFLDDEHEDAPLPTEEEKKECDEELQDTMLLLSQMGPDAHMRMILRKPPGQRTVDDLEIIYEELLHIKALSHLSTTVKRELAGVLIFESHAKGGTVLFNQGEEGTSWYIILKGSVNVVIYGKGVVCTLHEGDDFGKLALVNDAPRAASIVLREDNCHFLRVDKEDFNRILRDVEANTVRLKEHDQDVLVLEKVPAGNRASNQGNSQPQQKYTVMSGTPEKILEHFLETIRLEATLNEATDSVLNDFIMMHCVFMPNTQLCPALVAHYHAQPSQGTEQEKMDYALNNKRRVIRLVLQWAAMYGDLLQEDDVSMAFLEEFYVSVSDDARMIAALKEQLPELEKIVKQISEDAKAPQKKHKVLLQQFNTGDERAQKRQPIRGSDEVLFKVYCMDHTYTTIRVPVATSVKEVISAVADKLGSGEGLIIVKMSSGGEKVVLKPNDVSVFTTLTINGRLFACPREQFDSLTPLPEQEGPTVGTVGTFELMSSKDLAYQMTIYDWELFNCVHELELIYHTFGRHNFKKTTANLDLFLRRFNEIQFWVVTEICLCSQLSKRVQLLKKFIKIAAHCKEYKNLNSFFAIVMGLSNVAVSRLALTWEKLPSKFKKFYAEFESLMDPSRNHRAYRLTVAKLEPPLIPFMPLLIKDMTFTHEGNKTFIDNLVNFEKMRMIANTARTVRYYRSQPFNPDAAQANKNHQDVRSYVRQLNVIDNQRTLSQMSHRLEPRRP

| SMILES | activation | Potency |
| --- | --- | --- |
| COc1cc2c(cc1OC)C1C(=O)c3ccc4c(c3OC1CO2)C=CC(C)(C)O4 (stereo unspecified) | 12.4% (inactive) | – |
| COc1ccc2[nH]cc(CCNc3ncnc4ccc(-c5ccccc5OC)cc34)c2c1 | 15.2% (inactive) | – |
| Cc1cc(C)c2nc(N3C(=O)C(O)=C(C(=O)c4ccco4)C3c3ccc(O)cc3)sc2c1 (stereo unspecified) | -26.9% (inactive) | – |
| COC(=O)[C@@]1(C)CCC[C@@]2(C)c3ccc(O)c(C(C)C)c3CCC21 (stereo partly specified) | 12.8% (inactive) | – |
| COc1cccc(-c2cncnc2NCc2ccccc2OC)c1 | 0.482% (inactive) | – |
| CCOC(=O)C(C)Sc1ncnc2c1nnn2-c1ccc(F)cc1 (stereo unspecified) | 3.03% [at 17.1 µM, percent relative to cAMP agonist control] (inactive) | – |
| Oc1ccc2ccc3cccc[n+]3c2c1 | – | 100 µM (active) |
| O=C1c2cccc3c(O)ccc(c23)C(=O)N1Cc1ccco1 | – | 100 µM (active) |
| O=C(Nc1sc2c(c1C(=O)O)CCC2)c1ccccc1F | 0.131% (inactive) | – |
| CCOC(=O)C1(O)Oc2cc(OC)cc(OC)c2C(=O)C1c1ccccc1 (stereo unspecified) | 14.5% (inactive) | – |
| COc1cccc(Cn2c(=O)c(CCc3ccccc3)nc3cnc(N4CCN(C)CC4)nc32)c1 | 19.4% (inactive) | – |
| CC(C)=CCc1c(O)cc(O)c2c1O[C@H](c1ccccc1)CC2=O | -13.3% (inactive) | – |
| Nc1ccc2cc3[nH]c4cc(N)ccc4c3nc2c1 | – | 100 µM (active) |
| O=c1cnc2cnc(OCc3ccccc3)nc2n1CCc1ccccc1 | -0.265% (inactive) | – |
| CN1CCN(c2ncc3nc(-c4cccs4)c(=O)n(CCc4ccccc4)c3n2)CC1 | -20.5% (inactive) | – |
| Cc1nc(Nc2ccc(S(=O)(=O)N3CCCCC3C)cc2)c2nnn(Cc3ccccc3)c2n1 (stereo unspecified) | 0.0677% (inactive) | – |
| COc1ccc(-c2nc(C)ncc2-c2ccc(Cl)cc2)c(O)c1 | 0% (inactive) | – |
| O=c1cnc2cnc(Oc3ccccc3)nc2n1Cc1cccs1 | 7.21% (inactive) | – |
| O=C(c1cnccn1)N1CCC[C@@]2(CCN(c3cccc(-c4ccccc4)c3)C2)C1 | 15.1% (inactive) | – |
| CC1=NOC(=O)/C1=C\c1ccc(-c2ccc(Br)cc2)o1 | -0.7% [at 17.1 µM, percent relative to cAMP agonist control] (inactive) | – |

| SMILES | activation | Potency |
| --- | --- | --- |
| O=C1c2cccc3c(O)ccc(c23)C(=O)N1Cc1ccccc1 | – | 100 µM (active) |
| C=C1CCC(O)C/C1=C\C=C1/CCCC2(C)C1CCC2C(C)CCCC(C)C (stereo unspecified) | -27.5% (inactive) | – |
| Nc1ccc(-c2c3ccc(=O)cc-3oc3cc(O)ccc23)cc1C(=O)O | – | 100 µM (active) |
| COc1ccc(CNc2nc(-c3cccnc3)nc3ccccc23)c(OC)c1 | -0.473% (inactive) | – |
| O=C(/C=C/c1ccco1)NCC1OCCc2ccccc21 (stereo unspecified) | -26.5% (inactive) | – |
| O=C(c1ccco1)N1CCC2(CC1)CN(c1cccc(-c3ccccc3)c1)C2 | 16.2% (inactive) | – |
| CN(C)c1ncc2nc(CCc3ccccc3)c(=O)n(Cc3cccs3)c2n1 | 8.4% (inactive) | – |
| CN1CCN(c2ncc3nc(CCc4ccccc4)c(=O)n(Cc4cccs4)c3n2)CC1 | 20.7% (inactive) | – |
| CC(=O)Nc1ccc(N2C(=O)c3cccc4c(O)ccc(c34)C2=O)cc1 | – | 112 µM (active) |
| CCOc1ccc(-n2c(SCC(=O)Nc3ccc(F)cc3)nc3c([nH]c4ccccc43)c2=O)cc1 | -2.46% [at 83.8 µM, percent relative to cAMP agonist control] (inactive) | – |
| CC1(C)C(OC(=O)CCC(=O)O)CC[C@]2(C)C1CC[C@@]1(C)C2C(=O)C=C2[C@@H]3C[C@@](C)(C(=O)O)CC[C@]3(C)CCC21C (stereo partly specified) | 2.61% (inactive) | – |
| CCOC(=O)c1cnc2ccc(OC)cc2c1Nc1ccc(N2CCN(C)CC2)cc1 | 12.5% [at 17.1 µM, percent relative to cAMP agonist control] (inactive) | – |
| C=C1CCC(O)C/C1=C\C=C1/CCCC2(C)C1CCC2C(C)/C=C/C(C)C(C)C (stereo unspecified) | -1.11% (inactive) | – |
| CCN1C(=O)c2cccc3c(N)ccc(c23)C1=O | – | 100 µM (active) |
| COc1ccc(Oc2ncc3nc(CCc4ccccc4)c(=O)n(CCC#N)c3n2)cc1 | 2.74% (inactive) | – |
| CCNc1ccc2noc3c2c1C(=O)c1ccccc1-3 | – | 100 µM (active) |
| COc1ccc2c(=O)c(OC)c(-c3ccccc3)oc2c1 | 5.14% (inactive) | – |
| CN1CCN(c2ncc3nc(-c4cn(C)c5ccccc45)c(=O)n(CCC#N)c3n2)CC1 | -2.5% (inactive) | – |
| COc1ccc(C(C(=O)NC(C)(C)C)n2c(=O)c(-c3cc4ccccc4[nH]3)nc3ccccc32)cc1 (stereo unspecified) | 2.28% (inactive) | – |

These compounds were tested against Rap guanine nucleotide exchange factor 4 (Homo sapiens) (UniProt Q8WZA2) (assay: Confirmatory qHTS for antagonist of cAMP-regulated guanine nucleotide exchange factor 4 (EPAC2) (AID 1645885; also: nearly all actives have a fitted effect of over 25% in size)). Conditions: EPAC2 Rap1B-BODIPY-GDP exchange fluorescence, biochemical; series mostly up to 12.7 µM; activity change, negative = inhibition: at the top concentration.

| SMILES | activity change, negative = inhibition | Potency |
| --- | --- | --- |
| COc1cc2c(cc1OC)C1C(=O)c3ccc4c(c3OC1CO2)C=CC(C)(C)O4 (stereo unspecified) | -16.4% [at 114 µM] (inactive) | – |
| COc1ccc2[nH]cc(CCNc3ncnc4ccc(-c5ccccc5OC)cc34)c2c1 | -3.79% [at 114 µM] (inactive) | – |
| COC(=O)[C@@]1(C)CCC[C@@]2(C)c3ccc(O)c(C(C)C)c3CCC21 (stereo partly specified) | -28.5% [at 114 µM] (inactive) | – |
| COc1cccc(-c2cncnc2NCc2ccccc2OC)c1 | – | 44.1 µM (active) |
| Oc1ccc2ccc3cccc[n+]3c2c1 | 247% [at 114 µM] (inactive) | – |
| O=C1c2cccc3c(O)ccc(c23)C(=O)N1Cc1ccco1 | – | 67.5 µM (active) |
| CCOC(=O)C1(O)Oc2cc(OC)cc(OC)c2C(=O)C1c1ccccc1 (stereo unspecified) | -25.8% [at 114 µM] (inactive) | – |
| COc1cccc(Cn2c(=O)c(CCc3ccccc3)nc3cnc(N4CCN(C)CC4)nc32)c1 | 25.8% [at 114 µM] (inactive) | – |
| CC(C)=CCc1c(O)cc(O)c2c1O[C@H](c1ccccc1)CC2=O | – | 39.3 µM (active) |
| Nc1ccc2cc3[nH]c4cc(N)ccc4c3nc2c1 | 342% [at 114 µM] (inactive) | – |
| O=c1cnc2cnc(OCc3ccccc3)nc2n1CCc1ccccc1 | – | 31.2 µM (active) |
| CN1CCN(c2ncc3nc(-c4cccs4)c(=O)n(CCc4ccccc4)c3n2)CC1 | 10.9% [at 114 µM] (inactive) | – |
| Cc1nc(Nc2ccc(S(=O)(=O)N3CCCCC3C)cc2)c2nnn(Cc3ccccc3)c2n1 (stereo unspecified) | -7.94% [at 114 µM] (inactive) | – |
| O=c1cnc2cnc(Oc3ccccc3)nc2n1Cc1cccs1 | – | 15.6 µM (active) |
| O=C(c1cnccn1)N1CCC[C@@]2(CCN(c3cccc(-c4ccccc4)c3)C2)C1 | -22.1% [at 114 µM] (inactive) | – |
| CC1=NOC(=O)/C1=C\c1ccc(-c2ccc(Br)cc2)o1 | -9.13% (inactive) | – |

| SMILES | activity change, negative = inhibition | Potency |
| --- | --- | --- |
| O=C1c2cccc3c(O)ccc(c23)C(=O)N1Cc1ccccc1 | – | 75.7 µM (active) |
| C=C1CCC(O)C/C1=C\C=C1/CCCC2(C)C1CCC2C(C)CCCC(C)C (stereo unspecified) | – | 39.3 µM (active) |
| Nc1ccc(-c2c3ccc(=O)cc-3oc3cc(O)ccc23)cc1C(=O)O | 265% [at 114 µM] (inactive) | – |
| COc1ccc(CNc2nc(-c3cccnc3)nc3ccccc23)c(OC)c1 | -21.3% [at 114 µM] (inactive) | – |
| O=C(c1ccco1)N1CCC2(CC1)CN(c1cccc(-c3ccccc3)c1)C2 | 4.75% [at 114 µM] (inactive) | – |
| CN(C)c1ncc2nc(CCc3ccccc3)c(=O)n(Cc3cccs3)c2n1 | -10.4% [at 114 µM] (inactive) | – |
| CN1CCN(c2ncc3nc(CCc4ccccc4)c(=O)n(Cc4cccs4)c3n2)CC1 | 16.7% [at 114 µM] (inactive) | – |
| CC(=O)Nc1ccc(N2C(=O)c3cccc4c(O)ccc(c34)C2=O)cc1 | 271% [at 114 µM] (inactive) | – |
| CC1(C)C(OC(=O)CCC(=O)O)CC[C@]2(C)C1CC[C@@]1(C)C2C(=O)C=C2[C@@H]3C[C@@](C)(C(=O)O)CC[C@]3(C)CCC21C (stereo partly specified) | – | 15.6 µM (active) |
| CCOC(=O)c1cnc2ccc(OC)cc2c1Nc1ccc(N2CCN(C)CC2)cc1 | -1.62% (inactive) | – |
| C=C1CCC(O)C/C1=C\C=C1/CCCC2(C)C1CCC2C(C)/C=C/C(C)C(C)C (stereo unspecified) | -12.3% [at 114 µM] (inactive) | – |
| CCN1C(=O)c2cccc3c(N)ccc(c23)C1=O | – | 75.7 µM (active) |
| COc1ccc(Oc2ncc3nc(CCc4ccccc4)c(=O)n(CCC#N)c3n2)cc1 | -12% [at 114 µM] (inactive) | – |
| CCNc1ccc2noc3c2c1C(=O)c1ccccc1-3 | – | 16.9 µM (active) |
| COc1ccc2c(=O)c(OC)c(-c3ccccc3)oc2c1 | – | 13.9 µM (active) |
| CN1CCN(c2ncc3nc(-c4cn(C)c5ccccc45)c(=O)n(CCC#N)c3n2)CC1 | 36.9% [at 114 µM] (inactive) | – |
